Laboratory results reported in PubChem BioAssay AID1159580 (chemical genetic matrix, 2015).
About 2,000 (36%) of roughly 5,500 compounds were called active. Another 18% or so got no clear call; they are omitted. Cut-off read from the data, not from the text of the source: active = normalized growth mostly below about 0.91 (no sharp cut-off); inconclusive = no clear call, values can overlap the other calls; inactive = mostly above about 0.92. The list shows a part of the results.

Assay: chemical genetic growth profiling, strain panel (AID 1159580);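 note: tested at 20 µM; growth read once vehicle control cultures reached saturation at 30 °C; 1 = growth at the plate median or of vehicle wells; lower values mean less growth of the strain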
Details: S. cerevisiae deletion strains, growth OD

Measured: normalized growth

COC(=O)C[C@H]1C(C)(C)C2(Cl)O[C@@]34CC2C(=O)[C@]1(C)C3CC[C@]1(C)C4=CC(=O)O[C@H]1c1ccoc1 (stereo not given in full)
inactive: locus YAL013W, strain DEP1, active compounds read low 1.01 | locus YBR021W, strain FUR4, active compounds read low 0.995 | locus YBR229C, strain ROT2, active compounds read low 1 | locus YCL029C, strain bik1, active compounds read low 1.01 | locus YDL035C, strain GPR1, active compounds read low 1.02 | locus YDL074C, strain BRE1, active compounds read low 0.989 | locus YDL101C, strain DUN1, active compounds read low 0.997 | locus YDL134C, strain PPH21, active compounds read low 0.999 | locus YDL185W, strain tfp1, active compounds read low 0.994 | locus YDL192W, strain arf1, active compounds read low 0.99 | locus YDR101C, strain arx1, active compounds read low 0.993 | locus YDR162C, strain NBP2, active compounds read low 0.971 | locus YDR318W, strain mcm21, active compounds read low 1 | locus YDR388W, active compounds read low 0.993 | locus YDR502C, strain sam2, active compounds read low 0.996 | locus YEL061C, strain CIN8, active compounds read low 1 | locus YER110C, active compounds read low 0.993 | locus YER155C, strain BEM2, active compounds read low 1.01 | locus YER167W, strain BCK2, active compounds read low 1.01 | locus YGL078C, strain dbp3, active compounds read low 0.99 | locus YGL086W, strain mad1, active compounds read low 0.989 | locus YGL248W, strain PDE1, active compounds read low 1 | locus YGR078C, strain PAC10, active compounds read low 0.991 | locus YGR135W, strain pre9, active compounds read low 0.976 | locus YGR252W, strain gcn5, active compounds read low 0.966 | locus YHR030C, strain SLT2, active compounds read low 0.999 | locus YHR079C, strain IRE1 (second series), active compounds read low 0.996 | locus YHR094C, strain hxt1, active compounds read low 0.995 | locus YHR129C, strain ARP1, active compounds read low 1 | locus YHR200W, strain rpn10, active compounds read low 0.992 | locus YIL066C, strain RNR3, active compounds read low 1.01 | locus YIL073C, strain SPO22, active compounds read low 1 | locus YIL125W, strain kgd1, active compounds read low 1 | locus YIR030C, strain dcg1, active compounds read low 0.986 | locus YJL095W, strain BCK1, active compounds read low 0.996 | locus YJL134W, strain LCB3, active compounds read low 1.01 | locus YJL168C, strain set2, active compounds read low 0.987 | locus YJL187C, strain SWE1 (second series), active compounds read low 1 | locus YJR075W, strain HOC1, active compounds read low 1.01 | locus YKL009W, strain mrt4, active compounds read low 0.983 | locus YKL068W, active compounds read low 1.01 | locus YKL085W, strain MDH1 (second series), active compounds read low 0.996 | locus YKL085W, strain MDH1, active compounds read low 0.996 | locus YKR001C, strain vps1, active compounds read low 1 | locus YLR039C, strain RIC1, active compounds read low 1.05 | locus YLR058C, strain SHM2, active compounds read low 1 | locus YLR102C, strain apc9, active compounds read low 1 | locus YLR268W, strain sec22, active compounds read low 1 | locus YLR342W, strain FKS1 (second series), active compounds read low 1.02 | locus YLR371W, strain rom2, active compounds read low 0.996 | locus YLR418C, strain cdc73, active compounds read low 0.96 | locus YML016C, strain PPZ1, active compounds read low 1.01 | locus YML032C, strain rad52, active compounds read low 0.995 | locus YML124C, strain tub3, active compounds read low 0.992 | locus YMR078C, strain ctf18, active compounds read low 1.01 | locus YMR223W, strain ubp8, active compounds read low 0.979 | locus YMR307W, strain GAS1, active compounds read low 0.957 | locus YNL067W, strain RPL9B, active compounds read low 1 | locus YNL153C, strain GIM3, active compounds read low 1 | locus YNL233W, strain BNI4, active compounds read low 0.995 | locus YNL250W, strain rad50, active compounds read low 0.995 | locus YNL271C, strain bni1, active compounds read low 0.998 | locus YNL298W, strain CLA4, active compounds read low 0.99 | locus YNL307C, strain MCK1, active compounds read low 0.991 | locus YNR052C, strain pop2, active compounds read low 0.998 | locus YOL006C, strain TOP1, active compounds read low 1.02 | locus YOL012C, strain htz1 0.78 | locus YOL147C, strain pex11, active compounds read low 0.99 | locus YOR061W, strain CKA2, active compounds read low 1.01 | locus YOR069W, strain VPS5, active compounds read low 1 | locus YOR136W, strain idh2, active compounds read low 0.988 | locus YOR144C, strain elg1, active compounds read low 0.995 | locus YOR184W, strain ser1, active compounds read low 1.01 | locus YOR316C, strain cot1, active compounds read low 0.988 | locus YPL241C, strain CIN2, active compounds read low 1 | locus YPR119W, strain clb2, active compounds read low 0.989 | locus YPR141C, strain kar3, active compounds read low 0.997 | locus YPR163C, strain tif3, active compounds read low 0.991 | locus YPR167C, strain met16, active compounds read low 0.991 | strain wtn01, active compounds read low 1.02
